Test results taken from PubChem BioAssay AID488969 (Vanderbilt High Throughput Screening Facility, 2010).
The full ranking holds about 110,000 compounds; the median of “z-score” is about -0.1, and the highest 2% start at about 2. Shown is part of a subset that was picked to be rich in the highest values. Calls of active or inactive are those of the source.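 How the source made its calls: active means z-score in the third read window above 3 or below -3; inactive means the rest.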

target: Metabotropic glutamate receptor 8 (Rattus norvegicus) (UniProt P70579); assay: rat mGluR8 modulators via GIRK flux, primary screen, cell-based, thallium flux, HTS (AID 488969); details: HEK293 rat mGluR8, GIRK (G protein-gated inwardly rectifying potassium channel) thallium flux, FluoZin2; at 10 µM; stronger effect = higher value; submaximal glutamate (EC20) added with thallium
Sequence (P70579 whole entry, looked up): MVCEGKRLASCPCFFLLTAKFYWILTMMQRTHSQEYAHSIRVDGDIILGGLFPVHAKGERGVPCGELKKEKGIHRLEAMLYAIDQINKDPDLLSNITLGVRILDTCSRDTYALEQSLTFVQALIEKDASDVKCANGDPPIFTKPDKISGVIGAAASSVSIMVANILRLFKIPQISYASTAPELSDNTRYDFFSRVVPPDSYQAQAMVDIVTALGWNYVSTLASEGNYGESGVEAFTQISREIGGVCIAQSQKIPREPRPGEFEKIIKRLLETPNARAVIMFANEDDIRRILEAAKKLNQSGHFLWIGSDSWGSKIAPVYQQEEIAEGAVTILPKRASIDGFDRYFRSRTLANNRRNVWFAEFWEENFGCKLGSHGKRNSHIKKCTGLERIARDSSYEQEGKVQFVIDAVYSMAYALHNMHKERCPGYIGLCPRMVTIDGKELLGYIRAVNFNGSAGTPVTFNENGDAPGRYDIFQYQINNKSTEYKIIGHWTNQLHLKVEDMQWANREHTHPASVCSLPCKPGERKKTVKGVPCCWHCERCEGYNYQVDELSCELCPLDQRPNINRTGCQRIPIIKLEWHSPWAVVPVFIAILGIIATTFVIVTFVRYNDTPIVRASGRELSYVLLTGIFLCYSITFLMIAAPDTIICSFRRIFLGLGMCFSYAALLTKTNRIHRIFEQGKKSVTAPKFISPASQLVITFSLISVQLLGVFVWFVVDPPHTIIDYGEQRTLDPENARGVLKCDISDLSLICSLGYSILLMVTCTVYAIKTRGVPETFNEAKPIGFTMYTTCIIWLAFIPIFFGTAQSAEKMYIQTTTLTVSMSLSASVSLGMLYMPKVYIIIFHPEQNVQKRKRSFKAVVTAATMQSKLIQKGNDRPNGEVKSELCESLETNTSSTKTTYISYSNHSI

Q: For `CCn1cc(C(=O)Nc2nnc(C)s2)c(=O)c2cc(F)c(N3CCN(C(=O)c4ccco4)CC3)cc21`, which z-score is on record?
A: -0.178

Q: `Cc1scc(-c2n[nH]c(=S)n2Cc2ccccc2)c1C` was tested. Which z-score did it give?
A: 0.854

Q: With `O=[N+]([O-])c1ccc(NC(=S)NCCc2ccc(F)cc2)cc1` as the compound, how does the z-score read?
A: 1.65

Q: `O=C(O)c1cc([N+](=O)[O-])ccc1N1CCCCC1` was tested. Which z-score did it give?
A: -0.123

Q: With `C(=N\c1nccs1)/c1c[nH]c2ccccc12` as the compound, how does the z-score read?
A: -0.861

Q: For `O=C(NC(=S)Nc1ccccc1N1CCCC1)c1ccc(-c2cccc([N+](=O)[O-])c2)o1`, which z-score is on record?
A: 5.71 (active)

Q: With `COCCOC(=O)C(C#N)c1nc2ccccc2nc1N1CCCC1` (stereo unspecified) as the compound, how does the z-score read?
A: -0.268

Q: With `O=C(CSC(=S)N1CCOCC1)Nc1nc(=O)c2ccccc2s1` as the compound, how does the z-score read?
A: 0.0572

Q: For `CC1=NN(c2ccc(C)cc2)C(=O)/C1=C\c1ccc(Br)s1`, which z-score is on record?
A: -0.327

Q: For `O=C(NC(=S)N1CCc2ccccc21)c1ccccc1Br`, which z-score is on record?
A: 11.2 (active)

Q: How did the z-score turn out when `CNc1cccc2c1C(=O)c1ccccc1C2=O` was run?
A: -0.102

Q: How did the z-score turn out when `Cc1cccc(C)c1-n1c(SCC(=O)N2CC(=O)Nc3ccccc32)nc2ccccc2c1=O` was run?
A: -0.109

Q: Which z-score does the source give for `COc1cc(/C=C2/SC(=S)NC2=O)ccc1OS(=O)(=O)c1ccc(C)cc1` here?
A: -2.12

Q: How did the z-score turn out when `Clc1cccc(Cl)c1Cn1cnc(=NCc2ccco2)c2[nH]cnc21` was run?
A: -0.33

Q: `Cc1sc2ncnc(SCC(=O)NC3CC3)c2c1C` was tested. Which z-score did it give?
A: 0.845

Q: For `CC(C)c1ccc2c(c1)C(=O)NC(C)(C)C2`, which z-score is on record?
A: -0.156

Q: Which z-score does the source give for `CCC(C)(C)n1nnnc1C(C(C)C)N1CCSCC1` (stereo unspecified) here?
A: 0.805

Q: Which z-score does the source give for `CCOC(=O)C(NC(=O)NCc1ccc(OC)cc1)(OCC)C(F)(F)F` (stereo unspecified) here?
A: -0.306

Q: For `CCN(CC)c1ccc(NS(=O)(=O)c2ccc3c(c2)oc(=O)n3C)c(C)c1`, which z-score is on record?
A: 0.308

Q: For `O=C(CCC(=O)c1ccc(F)cc1)Nc1ccccc1Cl`, which z-score is on record?
A: 0.266

Q: How did the z-score turn out when `CCC(C)Cn1c(S(=O)(=O)O)nc2ccccc21` (stereo unspecified) was run?
A: -0.238

Q: How did the z-score turn out when `O=C(Nc1cnn(Cc2ccccc2)c1)c1nc2ncccn2n1` was run?
A: -0.222

Q: With `N#CC1=C(N)Oc2cc(O)c(C=Nc3ccccc3)cc2C1c1ccccc1` (stereo unspecified) as the compound, how does the z-score read?
A: -0.423

Q: Which z-score does the source give for `Cn1c(SCC(=O)Nc2ccc(N3CCOCC3)c(Cl)c2)nnc1-c1ccccc1` here?
A: -0.0676

Q: With `Cc1c(O)ccc(/C(Cc2ccc3ccccc3n2)=N\O)c1O` as the compound, how does the z-score read?
A: -0.308

Q: With `COC(=O)Nc1nnc(Cc2ccc(Cl)cc2)s1` as the compound, how does the z-score read?
A: 2.4

Q: How did the z-score turn out when `COc1cc(/C=C2\SC(=S)N(CC(=O)Nc3ccccn3)C2=O)cc(OC)c1OC` was run?
A: -0.0617

Q: Which z-score does the source give for `COc1ccc(/C=N/n2c(-c3cccs3)n[nH]c2=S)cc1` here?
A: 2.46

Q: For `CCOc1ccc(N2C(=O)c3ccccc3C2O)cc1` (stereo unspecified), which z-score is on record?
A: 8.14 (active)

Q: How did the z-score turn out when `O=C(/C=C/c1ccccc1)N1CCC(c2ccccc2)C1` (stereo unspecified) was run?
A: -0.0939

Q: How did the z-score turn out when `CC(=O)Nc1nc(-c2cccs2)cs1` was run?
A: -0.281

Q: For `O=C(CSCc1cccc(Br)c1)N=Nc1c(O)[nH]c2ccccc12`, which z-score is on record?
A: -0.113

Q: How did the z-score turn out when `CC1CN(Cc2cc(=O)[nH]c(C3CC3)n2)CC(C)O1` (stereo unspecified) was run?
A: -0.155

Q: For `C=CCOC(=O)C1=C(C)NC(SCC)=C(C#N)C1c1ccc(Cl)cc1` (stereo unspecified), which z-score is on record?
A: 0.285

Q: For `CC(C)C(=O)Nc1ccccc1C(=O)OCC(=O)c1ccc2c(c1)OCCO2`, which z-score is on record?
A: -0.424

Q: For `CCOC(=O)C1=C(CSc2nc(-c3ccccc3)ccc2C#N)OC(N)=C(C#N)C1c1cccnc1` (stereo unspecified), which z-score is on record?
A: -0.107

Q: Which z-score does the source give for `CCNC(=S)N/N=C(\C)c1cc2ccccc2o1` here?
A: 8.26 (active)

Q: For `CC1(C)CC2CC(C)(CN2C(=S)NC(=O)c2ccccc2Cl)C1` (stereo unspecified), which z-score is on record?
A: 8.8 (active)

Q: With `Cc1ccc(-c2nnc(SCC(=O)Nc3ccc4c(c3)OCCO4)n2N)cc1` as the compound, how does the z-score read?
A: 14.1 (active)

Q: How did the z-score turn out when `CC(C)CC(=O)NC(=S)Nc1nc(-c2ccc(Cl)cc2)cs1` was run?
A: 0.0823

Q: With `CCOc1ccc(-c2nnn(CC(=O)NCc3ccco3)n2)cc1` as the compound, how does the z-score read?
A: 0.0502

Q: For `Fc1ccc(CSc2nc3ccccc3[nH]2)c2ccccc12`, which z-score is on record?
A: 10.7 (active)

Q: `O=C(Nc1nc2ccc(F)cc2s1)C1CCCO1` (stereo unspecified) was tested. Which z-score did it give?
A: 0.535

Q: For `O=C(NCc1ccccn1)C(F)(F)C(F)(F)C(=O)NCc1ccccn1`, which z-score is on record?
A: -0.509

Q: Which z-score does the source give for `O=C(c1cnn2c(C(F)(F)F)cc(-c3ccco3)nc12)N1CCc2ccccc2C1` here?
A: -1.04

Q: Which z-score does the source give for `CC1CCN(CCCNC(=O)c2ccc(CSCc3cccc(Cl)c3)o2)CC1` here?
A: 0.509

Q: For `Nc1sccc1C(=O)c1ccc(Cl)cc1`, which z-score is on record?
A: -0.434

Q: Which z-score does the source give for `Cc1nc2cc(N3CCCCC3)c(NC(=O)c3ccncc3)cc2c(=O)n1Cc1ccc(Cl)cc1` here?
A: -0.37

Q: `CN(C)S(=O)(=O)c1cccc(NC(=O)Cc2ccc(Cl)cc2)c1` was tested. Which z-score did it give?
A: 4.58 (active)

Q: For `CCOC(=O)c1c(NC(=O)C2=C(C)NC(=S)NC2c2ccc(F)cc2F)sc(C)c1C` (stereo unspecified), which z-score is on record?
A: 0.556

Q: How did the z-score turn out when `Nc1sccc1C(=O)c1ccccc1` was run?
A: 11 (active)

Q: `COc1ccc(OC)c(/C=N/NC(=O)CN2CCSCC2)c1` was tested. Which z-score did it give?
A: 0.045

Q: How did the z-score turn out when `N#C/C(=N\Nc1ccc(Cl)cc1)C(=N)N1CCCCC1` was run?
A: 0.186

Q: Which z-score does the source give for `CNc1nc(OCC(F)(F)F)nc(N2CCOCC2)n1` here?
A: -0.112

Q: For `Cn1c(SCC(=O)c2cc3ccccc3o2)nnc1-c1ccccc1`, which z-score is on record?
A: 4.93 (active)

Q: How did the z-score turn out when `O=C(NC(=S)Nc1ccccn1)c1ccc([N+](=O)[O-])cc1` was run?
A: 0.166
